The whole screen tested about 310,000 compounds, of which about 18,000 (5.8%) were called active. A call without a number means that no potency is given here. About 22% were inconclusive and are not listed. The sample as a whole holds a higher share of actives than the screen did. A number with no mark means an inactive call. The call rests on the fitted dose curve; in most records, active means well fitted inhibition curve with a large enough effect; inconclusive means small, poorly fitted or top-dose-only effect, or another doubt; inactive means no such curve, though single readings can be large or run the other way.
Test: Primary qHTS for delayed death inhibitors of the malarial parasite plastid, 48 hour incubation
Details: P. falciparum luciferase growth in erythrocytes; series mostly up to 28.7 µM
In short: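 Compounds are pin-transferred into medium, infected erythrocytes (2% hematocrit, 0.1% parasitemia final) are added, and plates sit one parasite generation at 37 C in 5% CO2. Detection reagent is then added and luminescence measured.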
Potency means the concentration at half of the fitted maximal effect.

| SMILES | Potency | activity change, negative = inhibition |
| --- | --- | --- |
| O=C(Cc1ccccc1F)NC1CCSc2ccccc21 (configuration not stated) | inactive |  |
| COc1ccc(S(=O)(=O)N2CCCC(C(=O)N3CCN(C)CC3)C2)cc1C (configuration not stated) | inactive |  |
| O=C(Cn1c(-c2ccc(Cl)cc2)noc1=O)N1CCN(c2ccccc2F)CC1 | 11.7 µM (active) |  |
| COc1cc2[nH]c(=O)n(CCC(=O)NC3CCN(Cc4ccccc4)CC3)c(=O)c2cc1OC | inactive |  |
| CCn1c(-c2ccncc2)n[nH]c1=S | inactive |  |
| COc1cc(/C=N/NC(=O)CNC(=O)c2ccncc2)ccc1OC(C)=O | inactive |  |
| COc1ccc(CN2CCCC(N3CCc4ccccc4C3)C2)c(O)c1 (configuration not stated) | 1.65 µM (active) |  |
| Cc1ncoc1C(=O)NCCC(c1ccccc1)c1ccccc1 | inactive |  |
| O=C(Nc1ccc(C(=O)N2CCCCC2)cc1)c1cccc([N+](=O)[O-])c1 | inactive |  |
| Cc1c(NS(=O)(=O)c2cc(C(=O)NCCc3ccc(F)cc3)cc(Cl)c2Cl)c(=O)n(-c2ccccc2)n1C | inactive |  |
| CCOC(=O)c1c(C)nc(-c2ccccc2)nc1NC(=O)C(C)C | inactive |  |
| O=C(COc1ccc(Cl)cc1)Nc1ccc2c(c1)OCO2 | inactive |  |
| COc1cccc(N2C(=O)CC(N3CCc4ccccc4C3)C2=O)c1 (configuration not stated) | inactive |  |
| COc1ccc(C(CNC(=O)c2cc3c(s2)CCCC3)N2CCOCC2)cc1 (configuration not stated) | inactive |  |
| CC(C)(C)NC(=O)C(=O)NN=C1CCCCCCC1 | inactive |  |
| N#Cc1cc([N+](=O)[O-])ccc1NCC1CCCO1 (configuration not stated) | inactive |  |
| Cn1c(-c2ccccc2)c[n+]2c1CCCCC2 | inactive |  |
| O=S(=O)(NC1CC1)c1ccc(Cl)cc1 | inactive |  |
| CC(NC(=O)c1cc2cc(Cl)ccc2oc1=N)c1ccccc1 (configuration not stated) | inactive |  |
| CSc1ccccc1NC(=O)C(C)N1C(=O)c2ccccc2S1(=O)=O (configuration not stated) | inactive |  |
| Cc1ccccc1OCC(=O)N(Cc1cccc(F)c1)C1CCS(=O)(=O)C1 (configuration not stated) | inactive |  |
| CCC(C)(C)n1nnnc1C(c1ccc(OC)c(OC)c1)N1CCN(C(=O)c2ccco2)CC1 (configuration not stated) | inactive |  |
| O=C(CSc1ccc(-c2ccc(Br)cc2)nn1)NCC1CCCO1 (configuration not stated) | inactive |  |
| COc1ccc(Cn2c(-c3ccc(Cl)cc3)c[n+]3ccccc23)cc1 | 0.522 µM (active) |  |
| O=C(OCC(=O)N1CCCC1)c1ccc(Cl)nc1 | inactive |  |
| O=C(COc1ccc(Cl)cc1)NC(=S)Nc1ccccc1N1CCOCC1 | inactive |  |

| SMILES | Potency | activity change, negative = inhibition |
| --- | --- | --- |
| Cc1ccc(S(=O)(=O)N(CC(O)CN2CCCCC2)c2cccc([N+](=O)[O-])c2)cc1 (configuration not stated) | inactive |  |
| COc1cc(NC(=O)CSC(=S)N2CCCC2)c(OC)cc1Cl | inactive |  |
| COc1cc(C(=O)NNC(=O)CN2C(=O)NC3(CCCC3)C2=O)cc(OC)c1OC | inactive |  |
| CC(C)(C)C(=O)Nc1ccc(-c2cn3cccnc3n2)cc1 | inactive |  |
| O=S(=O)(c1cccs1)N1CCN(Cc2ccccc2)CC1 | inactive |  |
| Cc1onc(-c2ccccc2)c1C(=O)N1CCN(S(=O)(=O)c2ccccc2C(F)(F)F)CC1 | inactive |  |
| Cc1[nH]c2c(C(=O)N3CCCC(CCC(=O)NCc4ccccc4F)C3)cccc2c1C (configuration not stated) | 11.7 µM (active) |  |
| CN(C)CCN(Cc1ccccc1)S(=O)(=O)c1csc(C(N)=O)c1 | inactive |  |
| COc1ccccc1-n1c(SCC(=O)Nc2cccc(C(=O)O)c2)nnc1-c1ccccc1O | inactive |  |
| Clc1ccc(C[n+]2cc(-c3ccccc3)n3c2CCC3)cc1 | 1.04 µM (active) |  |
| CCc1cccc(CC)c1NC(=S)Nc1ccc2cn[nH]c2c1 | inactive |  |
| OC(COc1cccc2ccccc12)CN1CCN(c2ccccn2)CC1 (configuration not stated) | inactive |  |
| CN(C)CCCN(C(=O)c1ccc(S(=O)(=O)N2CCCc3ccccc32)cc1)c1nc2ccc(F)cc2s1 | 13.1 µM (active) |  |
| CCOc1ccc(OCCSc2nc3ccccc3n2CC(=O)O)cc1 | inactive |  |
| O=C(NCc1ccco1)c1cccn2c(=O)c3c4c(sc3nc12)CCCC4 | inactive |  |
| Cc1cc(F)ccc1S(=O)(=O)Nc1ccc(C(=O)N(C)Cc2ccco2)cc1 | inactive |  |
| CC(=O)O[C@H]1c2ccccc2-c2ccccc2[C@@H]1OC(C)=O | inactive |  |
| COC(=O)Cc1ccc(OCC(=O)NC2CCCC2)cc1 | inactive |  |
| CC(C)CCN(C(=O)c1csnn1)C(C(=O)NC1CCCC1)c1ccccc1 (configuration not stated) | inactive |  |
| CCCCCCn1c(SCC(=O)c2ccccc2)nc2c1c(=O)[nH]c(=O)n2C | inactive |  |
| CC(C)c1ccc(Cc2nnc(NCCCO)[nH]c2=O)cc1 | inactive |  |
| COc1ccccc1C1=CC(=O)C[C@H](c2ccc(F)cc2)C1 | inactive |  |
| Cc1ccc(C(=O)CSc2ccccc2C(=O)O)cc1 | inactive |  |
| CC(CNc1ccc([N+](=O)[O-])c2cccnc12)Nc1c([N+](=O)[O-])cc(C(F)(F)F)cc1[N+](=O)[O-] (configuration not stated) | 10.4 µM (active) |  |
| O=C(/C=C/Nc1ccccc1OC(F)(F)F)C(F)(F)F | inactive |  |
| COc1ccc(NC(=O)NNC(=O)COc2cc(C)c(Cl)c(C)c2)c(OC)c1 | inactive |  |

| SMILES | Potency | activity change, negative = inhibition |
| --- | --- | --- |
| COCCNC(=S)N(Cc1cccnc1)Cc1ccc(OC)c(OC)c1 | inactive |  |
| C#CCOc1ccccc1/C=C1/C(=O)ON=C1C |  | -13.9% [at 0.00184 µM] |
| O=C(CCN1C(=O)[C@H]2CC=CC[C@H]2C1=O)NCc1nc(-c2ccccc2)no1 | inactive |  |
| CC1CN(C2CCCCC2)c2nc3c(c(=O)n(C)c(=O)n3C)n2C1 (configuration not stated) | inactive |  |
| N#C/C=C/N1CCN(Cc2ccc3c(c2)OCO3)CC1 | inactive |  |
| Cc1ccc(NC(=O)CSc2nn3c(=O)c(C)nnc3s2)cc1Cl | 13.1 µM (active) |  |
| O=C1NCC(=O)N(Cc2ccccc2)/C1=C/c1ccccc1 | inactive |  |
| Cc1ccc2c(c1)N(CC(=O)N1CCOCC1)C(=O)CO2 | inactive |  |
| COc1ccc(CCc2nc(-c3cccs3)no2)cc1 | inactive |  |
| CCc1nnc(NC(=O)CSc2nc3ccccc3c(=O)n2CCCOC)s1 | inactive |  |
| Cc1cc(C)n(S(=O)(=O)c2cccc([N+](=O)[O-])c2)n1 | inactive |  |
| CCCCn1c(SCC(=O)N2CCC(C(=O)OCC)CC2)nc2cc(S(N)(=O)=O)ccc21 | 13.1 µM (active) |  |
| COc1cc(CC(=O)Nc2nc(-c3ccc(F)c(F)c3)cs2)cc(OC)c1OC | inactive |  |
| CN1C2C=C(N(C(=O)c3ccc(Cl)cc3)c3ccccc3)CC1CC2 (configuration not stated) | inactive |  |
| O=C(Cc1ccc(Cl)cc1)NC1CCS(=O)(=O)C1 (configuration not stated) | inactive |  |
| CC1(C)CC(=O)c2ccc(O)cc2O1 | inactive |  |
| COCCNc1nc(N)c([N+](=O)[O-])c(NCCO)n1 | inactive |  |
| C/C(=N\N=C(N)N)c1ccc(Cl)cc1 | 6.57 µM (active) |  |
| CCOC(=O)/C(C#N)=C/c1ccc(N2CCN(Cc3ccccc3)CC2)cc1 | inactive |  |
| O=C(c1cc2ccccc2o1)N1CCN(c2cccc(C(F)(F)F)c2)CC1 | inactive |  |
| CCOc1cc(N2CCOCC2)c(OCC)cc1NC(=O)COc1cccc2cccnc12 | 3.29 µM (active) |  |
| CC(NCc1cccs1)C(=O)Nc1cc(Cl)cc(Cl)c1 (configuration not stated) | inactive |  |
| CC(C)[C@H](NC(=O)N1CCn2c1nc1ccccc12)C(=O)NC1CC1 | inactive |  |
| COCc1c(C(=O)N/N=C\c2cccnc2)nnn1-c1nonc1N | inactive |  |
| COC(=O)c1ccc(CSc2ccc(S(=O)(=O)N3CCCCC3)cn2)cc1 | inactive |  |
| CN1CCc2ccccc2C1Cc1ccccc1NC(=O)c1sc2ccccc2c1Cl (configuration not stated) | 8.28 µM (active) |  |

| SMILES | Potency | activity change, negative = inhibition |
| --- | --- | --- |
| COc1ccc(C(=O)NC2CC2)cc1OC1CCN(Cc2cnn(C)c2)CC1 | inactive |  |
| O=C(COC(=O)c1ccc(F)cc1)Nc1nc2ccc([N+](=O)[O-])cc2s1 | inactive |  |
| COc1ccc(-c2n[nH]c(C)c2-c2ccc(OC)c(OC)c2)c(O)c1 | 13.1 µM (active) |  |
| Cn1cnc2c1c(=O)n(Cc1ccccc1C#N)c(=O)n2C | inactive |  |
| Clc1ccc(CN2CCCCCC2)cc1Cl | inactive |  |
| CN(C)CC(O)COc1ccc(C(C)(C)c2ccc(OCC(O)CN(C)C)cc2)cc1 (configuration not stated) | 5.86 µM (active) |  |
| CCCCC(=O)Nc1nc(C)c(-c2csc(Nc3ccc(Cl)cc3)n2)s1 | 4.65 µM (active) |  |
| CCC(NC(=O)C1CCCC1)c1ccc(C)cc1 (configuration not stated) | inactive |  |
| CC(=O)NCCC(=O)Nc1cc(S(=O)(=O)N2CCOCC2)ccc1N1CCOCC1 | inactive |  |
| Cc1ccc(CN(CC(=O)NC2CCCCC2)C(=O)c2csnn2)cc1 | inactive |  |
| CC(C)CN(C(=O)c1ccc2c(c1)OCO2)C1CCS(=O)(=O)C1 (configuration not stated) | inactive |  |
| CN1CCN(CCCNC(=O)c2ccc(/C=C3\Oc4ccccc4N(Cc4ccc(Cl)cc4)C3=O)cc2)CC1 | 1.65 µM (active) |  |
| N#Cc1ccc(Oc2cc(C(F)(F)F)nc(-c3ccccn3)n2)cc1 | inactive |  |
| CC(c1ccccn1)N(C)C(=O)c1ccc2nc(Cc3cccc(Cl)c3)oc2c1 (configuration not stated) | inactive |  |
| COc1ccc(Nc2nc(NCc3ccco3)nc(N/N=C/c3ccccc3Cl)n2)cc1 | 10.4 µM (active) |  |
| COC(=O)c1ccc(CSc2ccc3nnc(-c4ccccc4)n3n2)o1 | 10.4 µM (active) |  |
| COC(=O)Cn1c(O)c(N=NC(=O)OC)c2ccccc21 | inactive |  |
| Cc1ccc(C(=O)NC23CC4CC(CC(C4)C2)C3)c(Cl)c1 | inactive |  |
| CCOc1ccc(S(=O)(=O)N2CCN(C(=S)NCC3CCCO3)CC2)cc1 (configuration not stated) | 5.22 µM (active) |  |
| COc1ccccc1Nc1ncc(C(C)=O)c(C)n1 | inactive |  |
| Cc1cc(=O)n2nc(N3CCCC(C(=O)NCc4ccc(Cl)cc4)C3)sc2n1 (configuration not stated) | inactive |  |
| CCn1c(COc2ccccc2)nnc1SCC(=O)NCc1ccco1 | inactive |  |
| Cc1cc(C)c2nc(SCCC#N)nc(C)c2c1 | inactive |  |
| COc1ccc(CN2CC(C(=O)NC3CCCCC3)CC2=O)cc1 (configuration not stated) | inactive |  |

— PubChem BioAssay AID504832 (National Center for Advancing Translational Sciences (NCATS), 2011)
